# Measured values from PubChem BioAssay (Tox21).
# Results filed as inconclusive are left out. Active and inactive are the calls of the source. Calls follow the shape of the dose curve; as a rule, active = well fitted cell-killing curve with a large enough effect in the repeat runs; inconclusive = weak or mixed curves, or effect the other way; inactive = flat fitted curve, though single readings scatter.
# Assay: cAMP Responsive Elements (CRE) small molecule antagonists, cell-based qHTS assay: qHTS cell viability counter screen (AID 2060913); also: nearly all actives have a fitted effect of over 40% in size
# Conditions: CRE-bla HEK293T viability, CellTiter-Glo luminescence, 5 h; series mostly up to 92.4 µM; viability change, negative = cytotoxic: at the top concentration
# Outline: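 Cytotoxicity counter screen multiplexed with the CRE-bla antagonist read: HEK293T cells in DMEM with dialyzed FBS and 25 mM HEPES were treated 3 hrs under 0.25 uM final NKH477, then viability measured by CellTiter-Glo luminescence.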
# % is scaled to controls: 0 for no effect and ±100 for the full control effect; potency is read from the fitted curve at half-maximal effect.
SMILES,"viability change, negative = cytotoxic",Potency
C=CCN1C[C@H](C)N([C@H](c2ccc(C(=O)N(CC)CC)cc2)c2cccc(OC)c2)C[C@H]1C,-1.48% [at 42.5 µM] (inactive),
Oc1cc(Cl)c(Cl)c(Cl)c1,,51.7 µM (active)
CC(C)[N+](C)(CCC(C(N)=O)(c1ccccc1)c1ccccc1)C(C)C,-2.13% [at 42.5 µM] (inactive),
C#C[C@]1(O)C=C[C@H]2[C@@H]3CCC4=CC(=O)CC[C@@H]4[C@H]3CC[C@@]21CC,-1.96% [at 42.5 µM] (inactive),
Nc1ccc(-c2ccccc2)cc1,,inactive
COP(N)(=S)Oc1ccccc1C(=O)OC(C)C (configuration not stated),7.77% (inactive),
ClC=C(Cl)Cl,15.3% (inactive),
O=C(Cl)OCCOCCOC(=O)Cl,-7.45% (inactive),
C#CC(C)(C)O,-8.3% (inactive),
CCCC(C)(COC(N)=O)COC(=O)NC(C)C (configuration not stated),,inactive
CCCC(=O)Cl,1.49% (inactive),
O=[N+]([O-])CCO,10.4% (inactive),
Clc1ccc(-c2ccccc2)cc1,-7.46% (inactive),
CCCN,-1.18% (inactive),
CCC(C)(c1ccc(O)cc1)c1ccc(O)cc1,,inactive
CC(O)C(=O)[O][Hg][c]1ccccc1 (configuration not stated),,12.2 µM (active)
CCOP(=O)(NC(C)C)Oc1ccc(SC)c(C)c1 (configuration not stated),7.1% (inactive),
NNC(N)=S,,inactive
N=C(N)[Se],-9.46% (inactive),
CC(Cc1ccccc1)NCc1ccccc1Cl (configuration not stated),-3.12% [at 42.5 µM] (inactive),
O=C1c2ccccc2C(=O)C1C(=O)C(c1ccccc1)c1ccccc1,0.388% [at 42.5 µM] (inactive),
O=S(=O)(c1ccc(Cl)cc1)c1ccc(Cl)cc1,-11.8% (inactive),
C=C(Cl)Cl,9.3% (inactive),
CC(C)(C)CC(C)(C)c1ccc(O)cc1,,43.3 µM (active)
CCOC(=O)CC(SP(=O)(OC)OC)C(=O)OCC (configuration not stated),,inactive
C=CC(C)=O,1.47% (inactive),
O=[N+]([O-])c1c2ccccc2cc2ccccc12,-2.26% (inactive),
